# Most compounds without a hit are left out; they make up all but 1.2% or so of the library.
# GALK inh: qHTS Assay for Inhibitors of Human Galactokinase (GALK); Purified GALK, Kinase-Glo residual ATP luminescence; Potency, µM (doses to about 57.5 µM), for inactives: at the highest dose activity change, negative = inhibition, actives largely listed as inhibitors; 270,000 compounds, 0.007% hits; AID 1868, 2009; note: potency is the fitted concentration of half-maximal effect
#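 Quantitative HTS: GALK 5 nM, ATP 35 uM, galactose 100 uM, 1 h room temperature, then luciferase-based ATP detection.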
# rTrxR1 inhibitor: qHTS Assay for Inhibitors of Mammalian Selenoprotein Thioredoxin Reductase 1 (TrxR1): qHTS. recombinant rTrxR1, NADPH fluorescence consumption, selenite substrate. Potency, µM (titrated, usually from 114 µM), inactives show top-dose activity change, negative = inhibition, most hits filed as inhibitors. Thioredoxin reductase 1, cytoplasmic (Rattus norvegicus), O89049. 390,000 compounds, 1% hits; note: potency is the fitted concentration of half-maximal effect; nearly all actives have a fitted effect of over 65% in size
#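 Rat TrxR1 (90 nM in the dispensed reagent) was pre-reduced with 400 uM NADPH for 5 min at room temperature, then incubated with compound for 15 min. After 400 uM selenite was added, NADPH fluorescence (Ex 340/Em 450 nm) was followed for 8 min.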
# PKM2 activator: qHTS Assay for Activators of Human Muscle isoform 2 Pyruvate Kinase; purified PKM2, Kinase-Glo ATP luminescence, activation; response scale: 0% is enzyme alone, no compound; 260,000 compounds, 0.34% hits; Potency, µM (highest dose often 57.5 µM), without a hit: top-dose activation, actives largely listed as activators; Pyruvate kinase PKM (Homo sapiens), P14618; note: potency is the fitted concentration of half-maximal effect; nearly all actives have a fitted effect of over 55% in size
#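 Kinase-Glo luminescence reports ATP generated from ADP (0.1 mM) and PEP (0.5 mM) by purified hPK-M2 after 1 h at room temperature, pH 7.2 imidazole buffer; intermediate enzyme activity allows detecting inhibitors and activators.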
# TrxR1 substrate: qHTS Assay for Substrates of Mammalian Selenoprotein Thioredoxin Reductase 1 (TrxR1): qHTS; Thioredoxin reductase 1, cytoplasmic (Rattus norvegicus), O89049; 390,000 compounds, 0.01% hits; purified TrxR1 substrate turnover, NADPH consumption readout; Potency, µM (highest dose often 114 µM), for the others: at the top dose activity change, negative = substrate turnover; note: potency is the fitted concentration of half-maximal effect; nearly all actives have a fitted effect of over 50% in size
#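 Rat TrxR1, dispensed at 90 nM, was prereduced with 400 uM NADPH (final) for 5 min at ~22 deg C, then incubated with compound 15 min before 400 uM selenite. A first-read NADPH fluorescence drop versus no-compound background flagged substrates.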
# PI4K2A block: qHTS for small molecular inhibitors of PI4K2A | purified PI4K2A, ADP-Glo luminescence, 1 h; stronger effect = lower value | activity change, negative = inhibition, % at 76.9 µM | 420,000 compounds, 0.13% hits | AID 1346378, 2018; in the data active = activity change below about -50%; inconclusive = mostly about -30% to -49%;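 note: -100% = wells without enzyme as full effect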
# Target sequence (Q9BTU6 whole entry, looked up): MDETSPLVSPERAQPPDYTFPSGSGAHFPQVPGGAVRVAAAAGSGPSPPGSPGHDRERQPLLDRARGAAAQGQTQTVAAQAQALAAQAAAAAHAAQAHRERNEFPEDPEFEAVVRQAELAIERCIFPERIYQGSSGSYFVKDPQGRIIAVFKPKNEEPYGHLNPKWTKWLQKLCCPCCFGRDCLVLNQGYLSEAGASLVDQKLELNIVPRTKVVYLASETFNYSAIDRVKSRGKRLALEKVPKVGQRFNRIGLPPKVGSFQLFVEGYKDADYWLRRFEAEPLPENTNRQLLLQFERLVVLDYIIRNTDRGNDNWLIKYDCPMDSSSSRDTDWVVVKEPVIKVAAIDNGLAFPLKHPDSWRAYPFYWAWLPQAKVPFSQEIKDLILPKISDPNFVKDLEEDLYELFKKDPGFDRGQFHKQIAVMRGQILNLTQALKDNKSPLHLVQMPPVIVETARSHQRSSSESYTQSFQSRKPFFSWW
#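 In this quantitative HTS, ADP production by PI4K2A was quantified luminescently after 1 h at ambient temperature; 100 microM adenosine served as plate-quality control.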
# Starred values were filed as active, the others as inactive; ? = inconclusive; / = no result given; [ ] = remark or other dose. Unless noted, calls come from the whole dose curve; as a rule, active = well fitted curve in the direction sought with a large enough effect; inconclusive = small, poorly fitted or top-dose-only effect, or another doubt; inactive = no such curve, though single readings can be large; an effect the other way counts as inactive or inconclusive. Unless noted, % is set by controls: 0 for no effect and ±100 for the full control effect.
SMILES,GALK inh,rTrxR1 inhibitor,PKM2 activator,TrxR1 substrate,PI4K2A block
CN(C)c1ccc(/C=C/c2ccnc3ccc([N+](=O)[O-])cc23)cc1,/,-14%,/,12%,/
COC(=O)C[C@H]1CC[C@H](NC(=O)Nc2ccccc2OC)[C@@H](CO)O1,/,/,/,/,5
O=C(O)c1cccc(Cn2c(Cl)c(/C=N/NC(=O)c3ccco3)sc2=O)c1,-6%,79µM*,/,-19%,1
COc1ccc(-c2noc(CC(=O)Nc3cc(OC)ccc3OC)n2)cc1,/,30%,/,0%,-6
Cc1cccc(C)c1Nc1c(-c2ccc(O)cc2)nc2sccn12,/,2%,/,-1%,-5
N#Cc1c(C(F)(F)F)cc(-c2cccs2)nc1SCc1ccc(Cl)nc1,-2%,50µM*,3%,149%,6
O=C(CCS(=O)(=O)c1ccccc1)N(CCCN1CCOCC1)c1nc2ccccc2s1,/,14µM*,/,-1%,-4
CC(=O)NC(c1ccc(C)cc1)c1cc(Cl)c2cccnc2c1O (stereo unspecified),3%,28%,-17%,2%,3
CCCCCN1CCCCC(NC(=O)c2ccc(F)c(F)c2)C1=O (stereo unspecified),/,/,/,/,-2
N#C/C(=C/c1ccc(N2CCCCC2)o1)c1cccc(F)c1,2%,7.1µM*,?,-9%,-3
O=C(CCN1CCC(c2cccs2)=N1)c1cccs1,/,22µM*,-6%,0%,-2
O=C(Nc1cnn(Cc2ccc(Cl)cc2Cl)c1)c1noc2c1CCc1ccccc1-2,/,14%,/,-1%,5
CCOc1ccccc1CNC(=O)c1cnn(-c2ccc(C)cc2)c1-n1cccc1,/,-15%,/,-17%,-1
Nc1ccc(C#Cc2ccccc2)cc1,0%,-8%,1%,-2%,1
OC(C[n+]1c(Cl)ccc2ccccc21)c1ccccc1 (stereo unspecified),/,40µM*,/,15%,/
Nc1ccc(N(CCO)CCO)cc1,-2%,-48%,4%,10%[57.1 µM],-52*
Cc1ccc(/C=C2\C(=O)Nc3ccccc32)o1,-1%,18µM*,-10%,1%,-1
CCOC(=O)c1ccc(N2C(=O)CC(Sc3nnc(C)s3)C2=O)cc1 (stereo unspecified),3%,5.6µM*,?,6%,-4
Cc1ccc(C(=O)CC2(O)C(=O)N(CCc3ccccc3)c3ccc(Cl)cc32)cc1 (stereo unspecified),/,-9%,/,-8%,-17
CCOC(=O)/C=C/C(=O)OCC(=O)Nc1cccc(Cl)c1Cl,0%,14µM*,28%,1%,-7
COCCNC(=O)CN1C(=O)CCn2nc(-c3cn(C)c4ccccc34)cc21,/,20%[57.1 µM],/,-1%[57.1 µM],0
CC(=O)c1ccc(-n2c(CCC(=O)O)ccc2-c2ccc(Cl)cc2)cc1,/,1%,/,4%,-9
CN(C)S(=O)(=O)c1cc(NC(=O)COC(=O)/C=C/c2ccco2)ccc1Cl,6%,3.5µM*,8%,-6%,-28
O=C(CC(Nc1cccc(Cl)c1Cl)C(=O)O)c1ccccc1 (stereo unspecified),-3%,40µM*,5%,2%,-12
O=C1C(Cl)=C(NC(=O)c2ccccc2)C(=O)C(Cl)=C1NC(=O)c1ccccc1,-1%,0.32µM*,/,-17%,-3
SMILES,GALK inh,rTrxR1 inhibitor,PKM2 activator,TrxR1 substrate,PI4K2A block
NS(=O)(=O)c1ccc(NC(=S)Nc2cc(Cl)c(Cl)cc2Cl)cc1,0%,35µM*,-16%,-3%,-6
O=C(Nc1ccccc1C(=O)Nc1ccccc1)c1ccccc1Br,/,15%[57.1 µM],/,-20%[57.1 µM],0
Cc1c(Cl)cccc1NC(CC(=O)c1ccccc1)C(=O)O (stereo unspecified),0%,3.5µM*,?,4%,-21
Nc1ncn(C(=S)Nc2ccccc2)n1,/,16µM*,/,-6%,-8
COc1ccc([N+](=O)[O-])c(S(=O)(=O)c2ccccc2)n1,14%,?,14%,1%[57.1 µM],-5
CSc1nc(NCCOCCO)c2sc3nc(-c4ccco4)c4c(c3c2n1)CCC4,-1%,-38%,22µM*,14%[57.1 µM],-10
O=C1C(Cl)=C(Nc2ccc3cn[nH]c3c2)C(=O)c2ccccc21,4%,?,-3%,?,-7
C#CCOCCOCCOCCNc1nc(N2CCN(C(=O)[C@H]([C@@H](C)CC)n3cc([C@@H](N)CC(C)C)nn3)CC2)nc(N2CCN(C(=O)[C@H](CCCCN)n3cc([C@@H](N)C(C)CC)nn3)CC2)n1 (stereo partly specified),-1%,3%[57.1 µM],1%,11%[57.1 µM],0
C[C@H]1C(=O)[C@]23C[C@H]1CC[C@H]2[C@]1(C)[C@@H](O)CC[C@@](C)(C(=O)O)[C@H]1C[C@@H]3O,/,/,/,/,6
O=C(O)COc1ccc2c(c1)O/C(=C\c1ccco1)C2=O,/,45µM*,/,-1%,-22
CSc1nc2ccc(NS(=O)(=O)c3ccc4c(c3)OCCO4)cc2s1,1%,-17%,16µM*,-13%,-2
CC(=O)Nc1cc(S(=O)(=O)Nc2cccc(C)c2)c(C)cc1C,-2%,15%[57.1 µM],2%,1%[57.1 µM],-13
CCOC(=O)c1ccccc1NC(=O)CSc1nc2ncccc2o1,/,13%[57.1 µM],/,3%[57.1 µM],-2
COc1ccc(C(=O)C(CN2CCOCC2)c2ccccc2)cc1 (stereo unspecified),0%,-7%,-1%,6%,38
Cn1c(=O)c([N+](=O)[O-])c(-n2ccnc2)c2ccccc21,-2%,10µM*,15%,11%[57.1 µM],-5
COC1(OC)C=CC(=O)C=C1NC(=O)c1ccccc1OC(C)=O,/,13µM*,/,-5%[57.1 µM],-10
COCCCN(C(=O)c1cc2c(s1)CCC2)c1c(N)n(Cc2ccccc2)c(=O)[nH]c1=O,-2%,-13%,13%,-10%,-5
Cc1cc(C)c2c(n1)sc1c(O)cc(=O)[nH]c12,0%,-1%,-6%,45%,-6
O=C(NC1=C(Nc2ccc(Cl)cc2)C(=O)c2ccccc2C1=O)c1ccccc1,0%,?,14%,-6%,-14
Fc1ccc(Nc2cncc(-c3ccsc3)c2)cc1Cl,/,/,/,/,-50*
COC(=O)CSc1ncnc2c1sc1nc(-c3ccco3)c3c(c12)CC(C)(C)OC3,-1%,/,9%,/,/
